According to PubChem BioAssay (Tox21):
Results filed as inconclusive are left out. Unmarked numbers belong to inactive results. The source made the active and inactive calls. The call rests on the fitted dose curve; in most records, active means well fitted cell-killing curve with a large enough effect in the repeat runs; inconclusive means weak or mixed curves, or effect the other way; inactive means flat fitted curve, though single readings scatter.

Experiment: qHTS assay to identify small molecule antagonists of the estrogen receptor alpha (ER-alpha) signaling pathway using the BG1 cell line in the presence of 0.1 nM 17-beta-estradiol - cell viability counter screen (AID 1259241); further: nearly all actives have a fitted effect of over 40% in size
Details: VM7Luc4E2 (BG1) viability, CellTiter-Fluor protease, 22 h, 0.1 nM estradiol agonist added; series mostly up to 92.4 µM; activity change, negative = cytotoxicity: at the top concentration
From the text: National Center for Advancing Translational Sciences [NCATS]
NIH Chemical Genomics Center [NCGC]
U.S. Environmental Protection Agency [EPA]
National Institutes of Environmental Health Sciences [NIEHS]
National Toxicology Program [NTP]
U.S. Food and Drug Administration [FDA]
Estrogen receptor (ER), a member of the nuclear hormone receptor plays an important role in development, metabolic homeostasis and reproduction. Two subtypes of ER, ER-alpha and ER-beta, have similar expression patterns with some uniqueness in both types. Endocrine disrupting chemicals (EDCs) and their interactions with steroid hormone receptors like ER causes disruption of normal endocrine function. Therefore, it is important to understand the effect of environmental chemicals in ER signaling pathway. For identifying ER antagonists, VM7Luc4E2 cell line was used to screen against Tox21 compound libraries.
VM7Luc4E2 cell line (provided by Denison MS, University of California) endogenously express full-length ER-alpha and is stably transfected with a plasmid containing four estrogen responsive elements (ERE) upstream of a luciferase reporter gene. The current screening for identification of ER-alpha inhibitors against Tox21 compound libraries used lower concentration (0.1 nM) of 17beta-Estradiol as a stimulator. The cytotoxicity of the Tox21 compound libraries against VM7Luc4E2 cell line was tested by measuring live-cell protease activity using CellTiter-Fluor assay in the same wells.
Tox21 Assay Protocol Summary:
VM7Luc4E2 cells were cultured in phenol red free assay medium containing 10% charcoal stripped FBS for 5 days prior to the assay. The cells were dispensed at 4,000 cells/well in 4 uL of assay medium into white wall/solid-bottom 1536-well plates (Corning Life Sciences, Corning, NY) using a Multidrop Combi (ThermoFisher Scientific, Waltham, MA) dispenser. After the assay plates were incubated at 37C and 5% CO2 for 24 hr, 23 nL of compounds dissolved in DMSO, positive controls or DMSO only was transferred to the assay plates by a Pintool station (Kalypsys, San Diego, CA). The transfer of compounds was followed by the addition of 1 uL of 0.1 nM (final concentration) agonist (17beta-Estradiol)/assay medium using a Flying Reagent Dispenser (FRD, Aurora Discovery, San Diego, CA). The plates were incubated at 37C and 5% CO2 for 22 hr. For cytotoxicity assay, 1 uL of CellTiter-Fluor reagent (Promega Corporation, Madison, WI) was added to each well using the FRD and after 30 min incubation at 37C and 5% CO2, The fluorescence intensity was measured using ViewLux plate reader (PerkinElmer, Shelton, CT).
On the % scale 0 is the no-effect control and ±100 the full control effect; potency means the concentration at half of the fitted maximal effect.

| SMILES | activity change, negative = cytotoxicity | Potency |
| --- | --- | --- |
| COc1ccc(C)cc1[N+](=O)[O-] | 0.534% |  |
| C[N+]1(C)CCC(OC(=O)C(O)(c2ccccc2)C2CCCC2)C1 (stereo not given) | 6.37% [at 42.5 µM] |  |
| CC(C)Cc1ccc(C(C)C(=O)OCc2ccccn2)cc1 (stereo not given) | -14.2% [at 42.5 µM] |  |
| NCCCN1CCOCC1 | -5.7% |  |
| Cc1cc(C(=O)O)ccc1[N+](=O)[O-] | 23.7% |  |
| C/C=C/C(=O)CC | 0.659% [at 19 µM] |  |
| CCCCC(=O)OCC(=O)[C@H]1[C@H](C)C[C@H]2[C@@H]3C[C@H](F)C4=CC(=O)C=C[C@]4(C)[C@@]3(F)[C@@H](O)C[C@@]21C | 2.55% [at 42.5 µM] |  |
| CCO[Si](CCCCl)(OCC)OCC | 4.7% |  |
| Cn1c(=O)cc(Oc2ccc(F)cc2F)c2cnc(NCC(C)(C)O)nc21 | -9.11% |  |
| CC(=O)c1ccc2c(c1)N(CCCN1CCC(CCO)CC1)c1ccccc1S2 | -24% [at 42.5 µM] |  |
| Cc1ccc(C(=O)Oc2ccc(C(O)CNC(C)(C)C)cc2OC(=O)c2ccc(C)cc2)cc1 (stereo not given) | -9.43% [at 42.5 µM] |  |
| C#CCN(C)CCCOc1ccc(Cl)cc1Cl | -4.94% [at 42.5 µM] |  |
| CC1=CC=C(C(C)C)CC1 | 2.81% |  |
| CCCCCCCN | 6.42% |  |
| NCC(=O)CCC(=O)O | -5.46% [at 42.5 µM] |  |
| C/C=C/C=C/CO | -2.7% |  |
| CCO[C@H](Cc1ccc(OCCc2ccc(OS(C)(=O)=O)cc2)cc1)C(=O)O | 4.19% [at 42.5 µM] |  |
| OC(C#CCN1CCCC1)(c1ccccc1)c1ccccc1 | -12.2% [at 42.5 µM] |  |
| CN(C)CCN(Cc1ccc(Cl)cc1)c1ccccn1 | -1.46% [at 42.5 µM] |  |
| CN(C)c1ccc(C(c2ccccc2)c2ccc(N(C)C)cc2)cc1 | 1.46% |  |

| SMILES | activity change, negative = cytotoxicity | Potency |
| --- | --- | --- |
| CCNc1cc(O)ccc1C | -4.24% |  |
| CCN(CC)c1ccc2c(-c3ccccc3C(=O)O)c3ccc(=[N+](CC)CC)cc-3oc2c1 |  | 8.63 µM (active) |
| O=C(O)C(S)C(S)C(=O)O (stereo not given) | -2.14% [at 42.5 µM] |  |
| Brc1c2ccccc2cc2ccccc12 | -0.268% |  |
| C[N+](C)(C)CCOC(=O)CCC(=O)OCC[N+](C)(C)C | 6.05% [at 42.5 µM] |  |
| CCOC(=O)c1cccnc1 | -0.492% [at 42.5 µM] |  |
| O=C1c2ccccc2S(=O)(=O)N1CCCCN1CCN(c2ncccn2)CC1 | -7.62% [at 42.5 µM] |  |
| O=C(O)c1nc(Cl)c(Cl)c(Cl)c1Cl | 9.17% |  |
| COc1cc2nc(N3CCN(C(=O)C4COc5ccccc5O4)CC3)nc(N)c2cc1OC (stereo not given) | -13.1% [at 42.5 µM] |  |
| CC(=O)c1ccc2c(c1)N(CCCN(C)C)c1ccccc1S2 | -18.8% [at 42.5 µM] |  |
| Nc1ccc([N+](=O)[O-])c(C(F)(F)F)c1 | -14.6% [at 42.5 µM] |  |
| COc1ccc(C(=O)c2ccc(OC)cc2O)c(O)c1 | -3.81% |  |
| CC(C)(C)Cl | 8.6% |  |
| Clc1ccc2c(c1)CCc1cccnc1C2=C1CCNCC1 | -16.2% [at 42.5 µM] |  |
| Cc1oc2c(NC(=O)c3c(Cl)cccc3Cl)cccc2c1C(C)(C)O | -5.64% |  |
| OC[C@H]1O[C@@H](OCCc2ccc(O)cc2)[C@H](O)[C@@H](O)[C@@H]1O | -2.05% [at 42.5 µM] |  |
| c1ccc(C(O[C@H]2CCCN(CCc3ccc4c(c3)OCO4)C2)c2ccccc2)cc1 | -4.14% [at 42.5 µM] |  |
| CCCCCCCCCc1ccc(OCCOCCO)cc1 |  | 8.1 µM (active) |
| C=C1[C@H]2CC[C@@H]3[C@H]2C(C)(C)CCC[C@]13C | 5.7% |  |
| Nc1c(CC(=O)O)cccc1C(=O)c1ccc(Br)cc1 | 0.0705% [at 42.5 µM] |  |
